Assay results: PubChem BioAssay (NCI)
About 79,000 compounds went through this panel and 15% of them were active in at least one assay; those are over-represented in the sample as a whole. Values without a mark were called inactive. Calls of active or inactive are those of the source. No stated cut-off is given here; in the data, active means growth inhibition above about 70%; inactive means the rest.

Legend:
[1] = NCI Yeast Anticancer Drug Screen. Data for the rad50 strain (AID 155);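 further: 0% = growth of vehicle-only cultures of the same strain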; details: S. cerevisiae rad50 strain growth inhibition; at 50.0 µM; active compounds read high
Method in brief: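 A DNA repair-deficient yeast mutant serves as the test organism; compound-induced growth inhibition is calculated against vehicle-treated cells.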

[2] = NCI Yeast Anticancer Drug Screen. Data for the mec2-1 strain (AID 157); details: S. cerevisiae mec2-1 strain, at 50.0 µM, active compounds read high
Method in brief: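 Growth inhibition is read against vehicle-treated controls after compound exposure of the mec2-1 yeast strain, which is defective in DNA damage repair or cell cycle control.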

[3] = NCI Yeast Anticancer Drug Screen. Data for the sgs1 mgt1 strain (AID 161);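 further: 0% = growth of cultures given vehicle only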; details: S. cerevisiae sgs1 mgt1 strain, at 50.0 µM, active compounds read high
Method in brief: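 Growth of a repair-deficient yeast mutant was monitored after compound treatment and expressed as inhibition relative to vehicle-treated cultures.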

[4] = NCI Yeast Anticancer Drug Screen. Data for the cln2 rad14 strain (AID 165);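 further: 0% = growth equal to vehicle treated cultures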; details: S. cerevisiae cln2 rad14 strain, at 50.0 µM, active compounds read high
Method in brief: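 Growth inhibition, relative to vehicle-treated controls, is the read-out. The test organism is a yeast strain with defined genetic alterations, cln2 rad14.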

[5] = NCI Yeast Anticancer Drug Screen. Data for the bub3 strain (AID 167); details: S. cerevisiae bub3 mutant strain, at 50.0 µM, active compounds read high
Method in brief: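 Inhibition values come from growth of compound-treated mutant yeast normalised to vehicle-treated controls.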

[6] = NCI Yeast Anticancer Drug Screen. Data for the mlh1 rad18 strain (AID 175); details: S. cerevisiae mlh1 rad18 strain growth inhibition; at 50.0 µM; active compounds read high
Method in brief: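 Cells of a genetically altered yeast strain, deficient in DNA damage repair, were treated with compound. Their growth was then compared with that of vehicle-treated cultures to give inhibition.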

Row | Compound | growth inhibition [1] | growth inhibition [2] | growth inhibition [3] | growth inhibition [4] | growth inhibition [5] | growth inhibition [6]
1 | Nc1nc2scnc2c(=O)[nH]1 | 7.1% | -4.35% | -3.25% | -7.95% | -8.5% | 8.35%
2 | NC(=S)N/N=C/c1ncccc1N | 14.8% | 50.6% | 39.2% | 35% | 34.9% | -21.7%
3 | O=C(Nc1ccccc1)/C(N=Nc1ccccc1)=N\Nc1ccccc1 | -12.6% | -16.1% | -10.4% | -28.4% | 6.6% | 19.8%
4 | Cc1nnc(N/N=C/c2ccccc2)n1/N=C\c1ccccc1 | 8.05% | 17.1% | -5.8% | 10.2% | 4.85% | -25.4%
5 | CCB1OC2C(COC(C)=O)OC(OC(C)=O)C2O1 (configuration not stated) | -7.4% | -9.6% | -9.55% | -9.25% | -6.9% | -10.1%
6 | CC(Nc1cnccn1)Nc1cnccn1 | -3.1% | -3.55% | -0.4% | -23.4% | -5.2% | 1.05%
7 | CC1CC=C2C=C(Cl)C=CC2(C)C1C (configuration not stated) | 1.8% | 3.55% | -2.85% | -9.2% | 9% | -1.85%
8 | NCC1CC1 | 19.1% | -2.25% | 9.75% | 8.65% | -11.8% | 14.7%
9 | CN(CCC1(C)C(=O)CCc2ccccc21)Cc1ccccc1 (configuration not stated) | 12.9% | 21.8% | 22.8% | 30.9% | 14.1% | 17.1%
10 | CC1(C)CNCC2(C)OCCCOC3(C)CNCC(C)(C)NC(=O)C(C)(CNCC(C)(C)NC3=O)OCCCOC(C)(CNCC(C)(C)NC2=O)C(=O)N1 | -22.6% | -21.1% | -24.4% | 16.1% | -3.05% | -21.7%
11 | CC(=O)/C=C(O)/C=C/c1ccccc1 | -0.9% | 5.45% | -12.9% | 9.15% | 14.9% | 12.9%
12 | Cc1cc(N(CCC#N)CCC#N)ccc1/C(N=Nc1ccc([N+](=O)[O-])cc1)=N\NC(=O)c1cc(Cl)ccc1C(=O)c1ccccc1 | 9.3% | 3.15% | -15.7% | -4.25% | -22.4% | 7.7%
13 | C[Si](C)(C)COC(N)=O | -5.5% | 10.8% | -12.4% | 8.1% | 9.4% | 0.45%
14 | CC/C=C/C(C)c1cc(C(=O)O)ccc1OC (configuration not stated) | 10.9% | 4.3% | 13.4% | 6.55% | -13.2% | 18%
15 | S=C1SCN(C(c2ccccc2)c2ccccc2)CN1C(c1ccccc1)c1ccccc1 | 12.2% | 22.2% | 9.4% | -20.1% | -4.75% | 28.2%
16 | CC(=O)C(=Cc1c[nH]c2ccccc12)C(C)=O | 31.7% | 13.7% | 38.4% | 9.65% | 35.4% | 31.6%
17 | C/C(=N/OC(=O)c1cccc2c(=O)c3ccccc3[nH]c12)[C@H]1CC[C@H]2[C@@H]3CCC4=C/C(=N/OC(=O)c5cccc6c(=O)c7ccccc7[nH]c56)CC[C@]4(C)[C@H]3CC[C@]12C | 29.4% | 38% | 66.5% | 28.4% | 48.9% | 36.5%
18 | OC1CCCCCCCCCCC1C(O)(C(F)(F)F)C(F)(F)F (configuration not stated) | 99.3% (active) | 99.5% (active) | 99.8% (active) | 99% (active) | 99.6% (active) | 98.8% (active)
19 | CN1CCC=C(C(C)(C)O)C1 | -3.55% | -4.45% | -15.7% | 11.3% | -0.6% | 2.35%
20 | CCOC(=O)/C=C(\C)c1ccc(OC)cc1 | 7.2% | -22.4% | -3.3% | -7.5% | -8.7% | 11.8%
21 | CNS(=O)(=O)c1ccc(Br)cc1 | -15.9% | -24.6% | -9.85% | -14.2% | 3.35% | -12.4%

Row | Compound | growth inhibition [1] | growth inhibition [2] | growth inhibition [3] | growth inhibition [4] | growth inhibition [5] | growth inhibition [6]
22 | [N-]=[N+]=NC(=O)C1C(c2ccccc2)=C1c1ccccc1 | 45.5% | 6.8% | -0.2% | 23.7% | 27.8% | -10.2%
23 | S=c1[nH]nc(-c2ccccc2)n1/N=C\c1ccc(-c2ccc(Cl)cc2)o1 | 6.4% | -21.5% | -0.7% | 14.8% | -2.35% | 5.5%
24 | CC1(C)C2CC3C(CCC4C(=O)OC(=O)C43)C1C2 (configuration not stated) | -1.2% | 10.2% | -3.8% | -5.3% | -4.3% | -2.35%
25 | COc1ccc2oc3c(C)cc4c(OC)nnc(OC)c4c3c2c1 | -43.8% | -52.9% | -13.4% | -18.1% | -5.35% | -12.8%
26 | CCOC(=O)Cc1nc2sc(C)c(-c3ccccc3)c2c(=O)[nH]1 | 32.4% | 19.6% | 27.5% | 3.35% | 17.2% | 31.4%
27 | O=C1C(c2ccccc2)=C(c2ccccc2)/C1=C\c1ccc(Cl)cc1Cl | 7.4% | -5.9% | -13.9% | -8.9% | 5.5% | -13.8%
28 | O=C(O)C(=C\c1ccccc1)/C(=C\c1ccccc1)C(=O)OCc1ccccc1 | 16.9% | 5.3% | 19.9% | -0.4% | 47.5% | 8.4%
29 | COc1cc2c(c3c1c(=O)c1ccc(F)cc1n3C)C=CC(C)(C)O2 | -4.35% | -28.6% | -16.9% | -23.9% | -7.7% | -5.6%
30 | CNCc1cccs1 | -26.8% | -9.7% | -27.8% | -40.3% | -17.6% | -10.4%
31 | CCC(=O)C1(CCCN(C)C)c2ccccc2Sc2ccccc21 | -14.3% | 2.45% | -8.6% | -38.1% | -2.35% | 4.6%
32 | COc1ccc2c(=O)c(O)c(-c3ccc(OC)c(OC)c3)oc2c1 | 12.7% | 5.35% | -18.6% | -9.1% | -1.25% | 18.4%
33 | O=C1C[C@@H]2[C@@H](CCC23CCCC3)N1 | 17.8% | 12.9% | -9.75% | 20.4% | 15.2% | 20.6%
34 | COC(=O)/C(C#N)=C1\NC(=O)c2ccccc21 | 30.1% | 16.1% | 11.6% | 30.8% | 11.5% | 26%
35 | O=C1CCCC2C1C1CCCC(=O)C21 (configuration not stated) | 6.95% | -7.45% | 3.1% | 0.9% | 3.15% | 20.2%
36 | O=C(Nc1ccc(S(=O)(=O)N2CCCCC2)cc1)OC1CCCC1 | 3.85% | 14.7% | 1.15% | 18.9% | 14.8% | -12.6%
37 | CCN(CC)n1c(N)nc2c1c(=O)n(C)c(=O)n2C | -9.05% | -6.65% | 2.95% | -24.6% | 9.65% | 13.3%
38 | CCOC(=S)SCCSC | 11.7% | 6.3% | -1.45% | 4.35% | -3.6% | 11.6%
39 | Cc1cc(=O)[nH]c2ccc(-c3ccc4[nH]c(=O)cc(C)c4c3)cc12 | 21.4% | -17.2% | 31.3% | 5.15% | 23.1% | 18%
40 | O=C(Nc1ccn(CCI)c(=O)n1)c1ccccc1 | -20.8% | -37.4% | 10.1% | 14.4% | 15.2% | 26.1%
41 | COC(=O)/C(C#N)=C1\CCC(O)N1C (configuration not stated) | 11.9% | -10.8% | 5.8% | 6.2% | 3% | 9.6%
42 | O=C(O)c1ccccc1P(=O)(O)c1ccccc1 | -13% | -10.3% | -6.7% | 5.35% | -6.85% | -31.2%
